According to PubChem BioAssay:
Where “and” joins values, the source holds several entries; their conditions need not be identical. Equal entries are not always repeated. Where a structure was tested more than once in an assay, its records may differ in their call. Calls of active or inactive are those of the source. Cut-off read from the data, not from the text of the source, unless noted: active = parasite load remaining mostly below about 12% (no sharp cut-off); inactive = mostly above about 10%.

How the values were obtained:
[1] = suppressors of polyQ aggregation in yeast, 75Q-TubU reporter (AID 1593); details: Yeast 75Q polyglutamine aggregation reporter
[2] = inhibitors of mitochondrial cytochrome c release, biochemical, purified mitochondria (AID 1603); details: stronger effect = lower value;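 note: mouse liver mitochondria challenged with calcium chloride; signal normalized to the plate average as 100%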
[3] = inhibitors of polyQ protein aggregation (AID 1604); details: polyglutamine-induced protein aggregation inhibition assay; stronger effect = higher value; tested at 2.5 µM
[4] = liver-stage malaria parasite growth inhibition, primary screen, cell-based, HepG2, luciferase luminescence, HepG2 viability (AID 624349);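 note: 100% = mean of DMSO negative control wells on the same plate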; details: P. berghei liver stage in HepG2, luciferase luminescence, concentration not given here; parasite load remaining: stronger effect = lower value; viability: measured here: HepG2 viability without parasites
[5] = stimulators of nuclear beta-catenin in C2C12, primary screen, imaging, WNT3A-conditioned medium, mouse C2C12, NPC library (AID 1117326; in the data active = nuclear beta-catenin stimulation mostly above about 4.2%, no sharp cut-off; inactive = mostly below about 10%); details: stronger effect = higher value
[6] = stimulators of insulin release from INS-1E, primary screen, cell-based, 5 mM glucose, NPC library (AID 1117329;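 active = compound raises insulin release from rat beta cells at 5 mM glucose, no numeric limit stated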); details: rat INS-1E insulin secretion, at 10 µM, stronger effect = higher value
[7] = growth inhibition of GSK3B-pretreated HCT116 cells – cell-based, CellTiter-Glo, 0.2 to 20 µM (AID 1117336;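 active = compounds lowering colon cancer cell viability after pretreatment blocking the GSK3B kinase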); details: HCT116 viability after GSK3B inhibitor, at 20 µM, stronger effect = higher value
[8] = inhibition of endothelial tube formation, primary screen, imaging, VEGF stimulated, CD31 staining, tube area, NPC library (AID 1117340;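 active = compound that reduces growth-factor-driven endothelial tube area in a mixed cell culture, no cutoff stated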); details: VEGF-stimulated ADSC/ECFC co-culture, at 10 µM, stronger effect = higher value
[9] = glucagon-like peptide 1 release enhancers, primary assay, NCI-H716 cell line, NPC library (AID 1117341;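 active = compound raises GLP1 secretion from the human gut endocrine cells, with no numeric limit stated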); details: NCI-H716 cells, at 10 µM, stronger effect = higher value
[10] = HCT116 colon cancer cell growth inhibition, primary screen, CellTiter-Glo luminescence, NPC library (AID 1117342;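 active = compounds that lower survival of HCT116 colon cancer cells in the luminescence readout, no numeric limit stated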); details: at 20 µM (top of the series)
[11] = CellTiter-Glo luminescent readout of SW480 viability loss, NPC library primary (AID 1117343;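 active = compounds that lower viability of the colon cancer cells in the luminescence readout, with no numeric limit stated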); details: CellTiter-Glo luminescence; at 20 µM (top of the series)
[12] = decreased DLD-1 cellular survival, CellTiter-Glo luminescent readout, NPC compound collection, primary HTS (AID 1117346;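 active = compounds that lower survival of DLD-1 colon cancer cells in the luminescence readout, no cutoff given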); details: DLD-1 viability, CellTiter-Glo luminescence; at 20 µM (top of the series)
[13] = target: 6-phosphogluconate dehydrogenase, decarboxylating (Homo sapiens) (UniProt P52209); test: 6PGD enzyme inhibitors, primary screen, biochemical, human, recombinant enzyme, NADPH absorbance (AID 1159550;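 active = at least 20% inhibition of 6-phosphogluconate dehydrogenase activity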); details: recombinant 6PGD, NADPH absorbance 341 nm; at 10 µM; stronger effect = higher value
[14] = differential killing of epithelial or mesenchymal cells, primary screen, imaging, PC-3E GFP, TEM4-18 mCherry, co-culture (AID 1345086;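 active = compounds killing one labelled cell type while sparing the other, by normalised counts and ratio limits, not self-fluorescent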;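 for all read-outs here: cells exposed to compound for 72 h before imaging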;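 for red/green cell ratio (normalised): normalised mesenchymal count divided by normalised epithelial count so high means epithelial killing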); details: imaging cell counts, at 1 µM; for red/green cell ratio (normalised): actives lie on both sides
[15] = tested on: Aerobactin synthetase IucA (Klebsiella pneumoniae hvKP1); test: Biochemical IucA enzyme inhibition primary screen of the Spectrum library (AID 1346200; call rule not given here;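 note: 100% = wells without compound and 0% = wells lacking enzyme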); details: malachite green pyrophosphate, A620, at 8 µM, stronger effect = lower value
[16] = sensitizers of A549 cells to miR-34 induction, primary screen, imaging, A549 dox-inducible miR-34, nuclei and caspase counts (AID 1347080;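 active = compounds whose cell count with miR-34 switched on is under 0.7 times the count with it off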); details: A549 miR-34 inducible, Hoechst nuclei count, 48 h
[17] = survival rescue of mitochondrial mutant cells in low glucose, primary screen, MELAS cybrids, Rieske KO mouse fibroblasts, CellTiter-Glo (AID 1508586;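 active = mean z-score across replicates of 1.96 or higher in either the MELAS or the Rieske mutant cell line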;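 note: z relative to plate mean and SD of compound and empty wells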)
[18] = target: NAD(+) hydrolase SARM1 (Homo sapiens) (UniProt Q6SZW1); test: SARM1 TIR NADase inhibitors, cell lysate, NAD-Glo luminescence (AID 1508614;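 active = compound whose remaining NAD level is above about 45 nM, limit read from the data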;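 note: higher remaining NAD means stronger inhibition of SARM1 NADase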); details: SAM-TIR HEK293T lysate NADase, at 1 µM, stronger effect = higher value
[19] = target: Mitogen-activated protein kinase 7 (Homo sapiens) (UniProt Q13164); test: ERK5 transactivation activators in reporter cells, primary screen, cell-based, HTS (AID 1508626;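 active = luciferase signal above three times the same-plate solvent-only control wells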;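 note: luciferase driven by Gal4-ERK5 fusion binding five Gal4 sites before minimal TATA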); details: HeLa Gal4-ERK5 transactivation, 18 h, at 5 µM, stronger effect = higher value
[20] = viability rescue of complex I mutant cybrids, primary screen, cell-based, galactose medium, ATP luminescence (AID 1645843;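 active = z-score of at least 1.8 in each of two replicates, scored against plate mean and spread of sample wells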;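 note: positive z means more ATP and so rescue of galactose-driven cybrid death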); details: complex I mutant cybrid cells, 72 h, stronger effect = higher value
[21] = measured here: epithelial PC-3E GFP cell survival
[22] = measured here: mesenchymal TEM4-18 mCherry cell survival
[23] = measured here: relative caspase fold change +Dox/-Dox
[24] = measured here: total cells with miR-34 induction, stronger effect = lower value
[25] = measured here: total cells without miR-34 induction
[26] = MELAS cybrid survival, CellTiter-Glo 48 h, stronger effect = higher value
[27] = Rieske KO mouse fibroblast survival, CellTiter-Glo 72 h

Sequence of Mitogen-activated protein kinase 7 (Homo sapiens) (Q13164 whole entry, looked up, the tested form may be a part): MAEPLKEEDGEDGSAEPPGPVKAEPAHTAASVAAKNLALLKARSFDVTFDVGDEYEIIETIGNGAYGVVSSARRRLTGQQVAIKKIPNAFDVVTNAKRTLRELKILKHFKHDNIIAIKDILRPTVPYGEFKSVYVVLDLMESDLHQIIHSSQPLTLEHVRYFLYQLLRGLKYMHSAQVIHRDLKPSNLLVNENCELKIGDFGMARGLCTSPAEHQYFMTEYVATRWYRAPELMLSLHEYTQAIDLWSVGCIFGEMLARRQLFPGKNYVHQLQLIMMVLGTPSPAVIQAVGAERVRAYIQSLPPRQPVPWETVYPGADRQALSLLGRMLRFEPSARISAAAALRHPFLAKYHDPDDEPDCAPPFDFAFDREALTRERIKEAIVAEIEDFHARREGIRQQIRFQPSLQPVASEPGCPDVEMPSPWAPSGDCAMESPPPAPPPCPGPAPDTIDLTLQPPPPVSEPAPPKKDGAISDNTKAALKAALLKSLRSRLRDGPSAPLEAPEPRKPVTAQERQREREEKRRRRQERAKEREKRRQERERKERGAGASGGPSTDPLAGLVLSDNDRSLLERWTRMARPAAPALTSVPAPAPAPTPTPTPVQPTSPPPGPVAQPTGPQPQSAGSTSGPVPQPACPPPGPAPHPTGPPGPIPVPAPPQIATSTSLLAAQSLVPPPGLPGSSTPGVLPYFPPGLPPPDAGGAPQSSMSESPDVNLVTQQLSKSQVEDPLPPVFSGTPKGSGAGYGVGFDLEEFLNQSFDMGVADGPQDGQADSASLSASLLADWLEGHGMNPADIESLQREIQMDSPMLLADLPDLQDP
Sequence of 6-phosphogluconate dehydrogenase, decarboxylating (Homo sapiens) (P52209 whole entry, looked up): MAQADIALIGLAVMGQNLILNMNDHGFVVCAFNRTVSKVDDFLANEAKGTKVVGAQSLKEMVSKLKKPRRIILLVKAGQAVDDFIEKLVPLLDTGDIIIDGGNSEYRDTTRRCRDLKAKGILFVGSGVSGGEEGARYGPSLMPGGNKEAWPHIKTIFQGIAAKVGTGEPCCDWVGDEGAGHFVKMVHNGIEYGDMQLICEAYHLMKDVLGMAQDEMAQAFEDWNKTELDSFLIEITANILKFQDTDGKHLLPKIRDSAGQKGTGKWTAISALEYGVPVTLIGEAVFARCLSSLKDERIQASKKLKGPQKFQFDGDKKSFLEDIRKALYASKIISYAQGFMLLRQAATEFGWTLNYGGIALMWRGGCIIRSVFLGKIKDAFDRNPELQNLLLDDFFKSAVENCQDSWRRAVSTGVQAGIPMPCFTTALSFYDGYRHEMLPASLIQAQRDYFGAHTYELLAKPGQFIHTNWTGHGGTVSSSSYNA
Sequence of NAD(+) hydrolase SARM1 (Homo sapiens) (Q6SZW1 whole entry, looked up, the tested form may be a part): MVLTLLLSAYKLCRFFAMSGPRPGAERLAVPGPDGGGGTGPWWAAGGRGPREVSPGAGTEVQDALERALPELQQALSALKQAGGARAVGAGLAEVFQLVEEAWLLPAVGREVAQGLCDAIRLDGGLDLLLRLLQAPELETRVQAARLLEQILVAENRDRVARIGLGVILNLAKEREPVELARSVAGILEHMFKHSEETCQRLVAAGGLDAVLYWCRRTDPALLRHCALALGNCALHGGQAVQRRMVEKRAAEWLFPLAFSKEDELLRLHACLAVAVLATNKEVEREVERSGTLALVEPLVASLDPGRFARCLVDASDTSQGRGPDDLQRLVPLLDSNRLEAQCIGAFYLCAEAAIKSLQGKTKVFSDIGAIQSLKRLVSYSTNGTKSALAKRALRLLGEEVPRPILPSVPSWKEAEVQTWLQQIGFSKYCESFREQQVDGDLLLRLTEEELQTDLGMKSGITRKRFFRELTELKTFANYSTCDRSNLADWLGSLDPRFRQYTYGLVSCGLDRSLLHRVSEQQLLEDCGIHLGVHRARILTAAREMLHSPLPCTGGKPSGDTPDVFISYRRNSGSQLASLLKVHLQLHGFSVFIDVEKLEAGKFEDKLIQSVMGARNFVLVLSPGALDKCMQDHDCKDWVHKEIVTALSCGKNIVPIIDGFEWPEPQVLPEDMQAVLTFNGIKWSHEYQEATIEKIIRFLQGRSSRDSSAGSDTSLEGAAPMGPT

CCCCCCCCCCCCCCCC[N+](C)(C)C
score [1]: 0.03
cytochrome c release ratio [2]: 2.11
inhibition of aggregation [3]: 65.1%
parasite load remaining [4]: 86.4% (inactive) and 31.9% (inactive)
viability [4]: 75.1% and 81.2%
nuclear beta-catenin stimulation ([5]; at 10 µM): 19.2% (inactive)
nuclear beta-catenin stimulation ([5]; stimulation, at 2 µM): 9.4%
insulin secretion stimulation [6]: -0.3% (inactive)
viability decrease [7]: 100% (active)
tube area decrease [8]: 109% (active)
GLP1 secretion stimulation [9]: 40.8% (active)
inhibition of viability [10]: 102% (active)
viability decrease (inhibition) [11]: 123% (active)
viability decrease (inhibition) [12]: 104% (active)
inhibition [13]: -5.61% (inactive)
red/green cell ratio (normalised) [14]: 0.49 (inactive)
normalised cell number [14, 21]: 0.64
normalised cell number [14, 22]: 0.31
activity remaining [15]: 108% (inactive)
fold change ([16]; stronger effect = lower value): 0.616 (active) and 0.9 (inactive)
fold change [16, 23]: 3.21 and 2.28
cell count [16, 24]: 4400 and 4060
cell count [16, 25]: 7150 and 4510
z-score [17, 26]: -0.416 (inactive)
z-score [17, 27]: -0.288
remaining NAD [18]: 10 nM (inactive)
luciferase signal [19]: 96 AU (inactive)

CC[n+]1c(-c2ccccc2)c2cc(N)ccc2c2ccc(N)cc21
score [1]: 0.43
cytochrome c release ratio [2]: 0.84
inhibition of aggregation [3]: 47.5%
parasite load remaining [4]: 116% (inactive)
viability [4]: 83.5%
nuclear beta-catenin stimulation ([5]; at 10 µM): 17.6% (inactive)
nuclear beta-catenin stimulation ([5]; stimulation, at 2 µM): 1%
insulin secretion stimulation [6]: 2.1% (inactive)
viability decrease [7]: -24.6% (active)
tube area decrease [8]: 29.5% (inactive)
GLP1 secretion stimulation [9]: -2.8% (inactive)
inhibition of viability [10]: 79.1% (active)
viability decrease (inhibition) [11]: 52.1% (active)
viability decrease (inhibition) [12]: 83.7% (active)
inhibition [13]: 7.37% (inactive)
red/green cell ratio (normalised) [14]: 2.8 (inactive)
normalised cell number [14, 21]: 0.31
normalised cell number [14, 22]: 0.87
activity remaining [15]: 95.2% (inactive)
remaining NAD [18]: 10 nM (inactive)
luciferase signal [19]: 104 AU (inactive)

C[C@@H]1CC[C@H]2[C@@H](C)C(=O)O[C@@H]3O[C@@]4(C)CC[C@@H]1[C@]32OO4
parasite load remaining [4]: 25.6% (inactive) and 10.2% (inactive)
viability [4]: 117% and 66.5%
nuclear beta-catenin stimulation ([5]; at 10 µM): 4.6% (inactive)
nuclear beta-catenin stimulation ([5]; stimulation, at 2 µM): 12.4%
insulin secretion stimulation [6]: 1.2% (inactive)
viability decrease [7]: -77.7% (inactive)
tube area decrease [8]: 2.4% (inactive)
GLP1 secretion stimulation [9]: 2.4% (inactive)
inhibition of viability [10]: -20.1% (inactive)
viability decrease (inhibition) [11]: 9.1% (inactive)
viability decrease (inhibition) [12]: 1.3% (inactive)
inhibition [13]: 13.7% (inactive)
fold change ([16]; stronger effect = lower value): 0.79 (inactive) and 0.823 (inactive) and 0.882 (inactive)
fold change [16, 23]: 1.42 and 2.37 and 1.1
cell count [16, 24]: 7550 and 7220 and 8310
cell count [16, 25]: 9550 and 8770 and 9420
z-score [17, 26]: -0.639 (inactive) and -0.018 (inactive)
z-score [17, 27]: -1.11 and 0.162
remaining NAD [18]: 10 nM (inactive)
luciferase signal [19]: 84 AU (inactive)
z-score [20]: -0.515 (inactive) and -1.27 (inactive)

c1ccc2c(c1)sc1ccccc12
score [1]: -0.17
cytochrome c release ratio [2]: 0.98
inhibition of aggregation [3]: 65.4%
parasite load remaining [4]: 94.3% (inactive) and 69.4% (inactive)
viability [4]: 70.5% and 91.8%
nuclear beta-catenin stimulation ([5]; at 10 µM): 0.1% (inactive)
nuclear beta-catenin stimulation ([5]; stimulation, at 2 µM): 0.9%
insulin secretion stimulation [6]: -1.4% (inactive)
viability decrease [7]: -3.95% (inactive)
tube area decrease [8]: -9.2% (inactive)
GLP1 secretion stimulation [9]: -2.6% (inactive)
inhibition of viability [10]: -22.5% (inactive)
viability decrease (inhibition) [11]: -1.8% (inactive)
viability decrease (inhibition) [12]: 3% (inactive)
inhibition [13]: 9.3% (inactive)
red/green cell ratio (normalised) [14]: 1.2 (inactive)
normalised cell number [14, 21]: 1.12
normalised cell number [14, 22]: 1.35
activity remaining [15]: 113% (inactive)
fold change ([16]; stronger effect = lower value): 0.934 (inactive) and 0.791 (inactive)
fold change [16, 23]: 0.629 and 1.03
cell count [16, 24]: 8380 and 10000
cell count [16, 25]: 8970 and 12600
z-score [17, 26]: -0.144 (inactive)
z-score [17, 27]: -0.145
remaining NAD [18]: 10 nM (inactive)
luciferase signal [19]: 32 AU (inactive)
